Results reported in PubChem BioAssay (NCATS).
Records with an inconclusive call do not appear. Where a call stands in place of a potency, no number is given. Calls of active or inactive are those of the source. The call rests on the fitted dose curve; in most records, active means well fitted inhibition curve with a large enough effect; inconclusive means small, poorly fitted or top-dose-only effect; inactive means flat fitted curve, though single readings scatter.

The compounds below were run on Zika virus NS2B-NS3 protease (assay: Primary screen GU AMC qHTS for Zika virus inhibitors (AID 1347154; further: nearly all actives have a fitted effect of over 70% in size)). Details: Zika NS2B-NS3 unlinked protease, AMC fluorogenic substrate; series mostly up to 54.1 µM.
How it was run: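 Unlinked Zika NS2B hydrophilic domain/NS3 protease domain noncovalent complex (25 nM final) in 10 mM Tris-HCl pH 8.0, 0.01% Tween 20, with AMC peptide substrate. Fluorescence (ex 340, em 450 nm) change over 15 min, room temperature; percent inhibition fitted to 4-parameter Hill equation.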

Q: With `CC(=O)N(c1onc(C)c1C)S(=O)(=O)c1ccc(N)cc1` as the compound, how does the Potency read?
A: inactive

Q: `C=C(C)C(=O)OCC(O)CO` (stereo not given) was tested. Which Potency did it give?
A: inactive

Q: `CCc1cc2cc(OC)c(OC)cc2c(Cc2ccccc2)n1` was tested. Which Potency did it give?
A: inactive

Q: For `CC(NC(CCc1ccccc1)C(=O)O)C(=O)N1C(=O)N(C)CC1C(=O)O` (stereo not given), which Potency is on record?
A: inactive

Q: With `Cc1cc2nc3ccc(=[N+](C)C)cc-3sc2cc1N` as the compound, how does the Potency read?
A: inactive

Q: How did the Potency turn out when `OCc1cccnc1` was run?
A: inactive

Q: With `COC(=O)c1cc(S(N)(=O)=O)ccc1OC` as the compound, how does the Potency read?
A: inactive

Q: `N#CC1(c2ccc(F)cc2)CCC(=O)CC1` was tested. Which Potency did it give?
A: inactive

Q: How did the Potency turn out when `CC(=O)/C=C/C=C1/C2CCC(C2)C1(C)C` (stereo not given) was run?
A: inactive

Q: For `CCOC(=O)NNc1ccc(N(CC)CC(C)O)nn1` (stereo not given), which Potency is on record?
A: inactive

Q: `CC(C)=CCNc1ncnc2c1ncn2[C@@H]1O[C@H](CO)[C@@H](O)[C@H]1O` was tested. Which Potency did it give?
A: inactive

Q: How did the Potency turn out when `O=C(O)C1CCC1` was run?
A: inactive

Q: Which Potency does the source give for `CCCCCN(CCCOC)C(=O)C(CCC(=O)O)NC(=O)c1ccc(Cl)c(Cl)c1` (stereo not given) here?
A: inactive

Q: For `COc1ccccc1N1CCN(CC(O)COc2cc(OC)c(OC)c(OC)c2)CC1` (stereo not given), which Potency is on record?
A: inactive

Q: Which Potency does the source give for `CO/N=C(/C(=O)N[C@@H]1C(=O)N2C(C(=O)OCOC(=O)C(C)(C)C)=C(C)CS[C@H]12)c1csc(N)n1` here?
A: inactive

Q: With `O=C(OCCN1CCOCC1)c1cccnc1Nc1cccc(C(F)(F)F)c1` as the compound, how does the Potency read?
A: inactive

Q: For `O=C(O)Cc1ccc(OCCNC[C@H](O)c2ccccc2)cc1`, which Potency is on record?
A: inactive

Q: With `CCOC(=O)C(=O)CCc1ccccc1` as the compound, how does the Potency read?
A: inactive

Q: Which Potency does the source give for `CCCc1ccc(OCC(=O)N2CCN(C(=O)COc3ccc(CCC)cc3OC)CC2)c(OC)c1` here?
A: inactive

Q: For `CC(=O)O[C@H]1CC[C@@]2(C)C(=CC[C@@H]3[C@@H]2CC[C@]2(C)C(C(C)=O)=CC[C@@H]32)C1`, which Potency is on record?
A: inactive
